Structures can show the parent of a compound that is named as a salt. In all, about 2,600 compounds were measured (“total cell number (DAPI+ nuclei) relative to DMSO vehicle control”: median about -1.4, lowest 2% from about -23 on). The entries come from a sample that favours the lowest values as a whole.
What follows are compounds tested on jimpy (Plp1 jimpy) mouse iPSC-derived oligodendrocyte progenitor cells (assay: total cell number (DAPI+ nuclei) relative to DMSO vehicle control (SDs above negative control mean); higher = more surviving cells). Settings: 10 µM; 3 days.
Description: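 Primary phenotypic screen of >3,000 bioactive compounds (Selleck L1700 and Sigma LO1280 libraries) at a single dose of 10 µM. Compounds were added to jimpy (Plp1 mutant) mouse iPSC-derived OPCs at the start of thyroid hormone-induced oligodendrocyte differentiation, one well per compound in 384-well plates. After 3 days cells were stained for MBP, Sox10 and DAPI and imaged with an Operetta system. MBP+ oligodendrocyte number and total cell number were expressed as the number of SDs above the mean of the DMSO negative control on the same plate (n=16 control wells per plate). Hits were defined as >=4 SD for oligodendrocytes and >=2 SD for total cells.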

SMILES	total cell number
CC[C@@]1(O)C(=O)OCc2c1cc1n(c2=O)Cc2cc3ccccc3nc2-1 [Camptothecin]	-22.6
CC[C@@]1(O)C(=O)OCc2c1cc1n(c2=O)Cc2cc3ccccc3nc2-1 [(S)-(+)-Camptothecin]	-9.49
CC1C2Cc3ccc(O)cc3C1(C)CCN2CC1CC1 (single isomer, unassigned; (+)) [(+)-Cyclazocine]	-1.89
CC(C)C1CNC(C(=O)O)C1CC(=O)O (stereo unspecified) [Dihydrokainic acid]	-0.564
Cc1cc([C@@H]2CCCN2C)on1 [ABT-418 hydrochloride]	-4.48
Clc1ccc(N2CCN(Cc3c[nH]c4ncccc34)CC2)cc1 [L-745,870 hydrochloride]	-5.68
COC[C@H]1OC(=O)c2coc3c2[C@@]1(C)C1=C(C3=O)C2CCC(=O)[C@@]2(C)C[C@H]1OC(C)=O (stereo partly specified) [Wortmannin from Penicillium funiculosum]	-3.09
CC[C@@H]1/C=C/C=C/C[C@H](C)[C@H](O)[C@](C)(O)C(=O)[C@H](C)[C@@H](O)[C@H](C)C(=O)[C@H](C)[C@@H](O)[C@H](C)/C=C/C(=O)O[C@H]2[C@@H](C)[C@@H](CC1)O[C@@]1(CC[C@@H](C)[C@@H](C[C@H](C)O)O1)[C@@H]2C [Oligomycin A]	-27.5
NC(Cc1cc(O)c(O)cc1O)C(=O)O (racemic) [6-Hydroxy-DL-DOPA]	-2.36
O=c1ccc2[nH]cc(C3=CCNCC3)c2[nH]1	0.673
CC1=NN=C(c2ccc(N)cc2)c2cc3c(cc2C1)OCO3	-0.785
CO[C@H]1CC[C@@H](O[C@H]2C[C@H]([C@]3(C)CC[C@]4(C[C@H](O)[C@@H](C)[C@@H]([C@@H](C)/C=C(\C)C(=O)[C@H](C)C[C@H](C)C(=O)O)O4)O3)O[C@]3(O[C@@H]([C@H]4O[C@@](O)(CO)[C@H](C)C[C@@H]4C)C[C@@H]3C)[C@@H]2C)O[C@@H]1C [Nanchangmycin]	-27.5
COc1cc(C(O)CN)ccc1O (racemic) [(±)-Normetanephrine hydrochloride]	-1.67
COc1cc2c(cc1OC)C1CC(=O)C(CC(C)C)CN1CC2 (stereo unspecified) [Tetrabenazine]	-0.277
CC(N)C(O)c1ccc(O)c(O)c1 (single isomer, unassigned; (-)) [(-)-alpha-Methylnorepinephrine]	-0.161
CCCCC/C=C\C/C=C\C/C=C\C/C=C\CCCC(=O)NCc1ccc(O)c(OC)c1 [Arvanil]	-8.09

— the supplement of paper PMC6135742
